HT1080-NT tox: kills 2HG-producing HT-1080-NT fibrosarcoma cells | HT-1080-NT fibrosarcoma viability, CellTiter-Glo ATP luminescence, 48 h | Potency, µM (titrated, usually from 46.1 µM), for inactives: at the top dose activity, negative = less viability, hits mostly cytotoxic | actives 1.6% (n = 360,000);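 note: NT is the 2HG producing partner of a matched IDH1 knockdown line; potency is the fitted concentration of half-maximal effect; 0% = DMSO-treated cells and -100% = media-only wells without cells; nearly all actives have a fitted effect of over 55% in size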
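Toxicity toward the 2HG-producing NT line was scored as %Activity, normalised to DMSO and no-cell wells, from CellTiter-Glo luminescence after 48 hours' treatment.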
TDP1 cell CPT: growth inhibition of DT40 Tdp1-/-;hTDP1 cells with camptothecin (screen for TDP1 inhibitors). Potency, µM (highest dose often 46.2 µM), inactives show at the highest dose activity change, negative = growth inhibition, hits mostly inhibitors. actives 12% (n = 420,000). AID 686979. chicken DT40 Tdp1-/-;hTDP1 cells + 20 nM CPT, ATP luminescence, 48 h; note: potency is the fitted concentration of half-maximal effect; nearly all actives have a fitted effect of over 55% in size
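Cell growth measured by CellTiter-Glo luminescence after a minimum 48 h, 37 C compound exposure with 20 nM CPT in Tdp1-knockout DT40 cells stably expressing hTDP1, seeded 400/well; qHTS titration format.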
HT1080 IDH1KD tx: HT-1080 IDH1 knockdown cell toxicity (counter line); HT-1080 IDH1 knockdown viability, ATP luminescence, 48 h; Potency, µM (highest dose often 46.1 µM), inactives show at the top dose activity, negative = toxicity, most hits filed as cytotoxic; actives 2% (n = 360,000); AID 686971;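 note: potency is the fitted concentration of half-maximal effect; 0% = DMSO wells and -100% = cell-free medium wells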
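Using the IDH1-knockdown HT-1080 line run in the same batch and compound series as the NT line, viability after 48 h at 37 °C was determined by CellTiter-Glo luminescence and expressed as % activity.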
TDP1 cell noCPT: qHTS for Inhibitors of human tyrosyl-DNA phosphodiesterase 1 (TDP1): qHTS in cells in absence of CPT; actives 15% (n = 420,000); Potency, µM (top dose mostly 46.2 µM), without a hit: top-dose activity change, negative = growth inhibition, most hits filed as inhibitors; DT40 Tdp1-/- hTDP1 cells, no CPT, ATP luminescence, 48 h; note: potency is the fitted concentration of half-maximal effect; nearly all actives have a fitted effect of over 55% in size
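No-CPT arm: Tdp1-/-;hTDP1 DT40 cells (400/well) plus compounds, incubated ≥48 hr at 37 °C. Readout CellTiter-Glo luminescence.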
12-LOX inh: ALOX12 (human) lipoxygenase inhibition; P18054; purified 12hLO, xylenol orange hydroperoxide absorbance; Potency, µM (top dose mostly 108 µM), inactives show at the highest dose activity change, negative = inhibition, hits mostly inhibitors; actives 1.1% (n = 580,000); note: potency is the fitted concentration of half-maximal effect
Target sequence (P18054 whole entry, looked up): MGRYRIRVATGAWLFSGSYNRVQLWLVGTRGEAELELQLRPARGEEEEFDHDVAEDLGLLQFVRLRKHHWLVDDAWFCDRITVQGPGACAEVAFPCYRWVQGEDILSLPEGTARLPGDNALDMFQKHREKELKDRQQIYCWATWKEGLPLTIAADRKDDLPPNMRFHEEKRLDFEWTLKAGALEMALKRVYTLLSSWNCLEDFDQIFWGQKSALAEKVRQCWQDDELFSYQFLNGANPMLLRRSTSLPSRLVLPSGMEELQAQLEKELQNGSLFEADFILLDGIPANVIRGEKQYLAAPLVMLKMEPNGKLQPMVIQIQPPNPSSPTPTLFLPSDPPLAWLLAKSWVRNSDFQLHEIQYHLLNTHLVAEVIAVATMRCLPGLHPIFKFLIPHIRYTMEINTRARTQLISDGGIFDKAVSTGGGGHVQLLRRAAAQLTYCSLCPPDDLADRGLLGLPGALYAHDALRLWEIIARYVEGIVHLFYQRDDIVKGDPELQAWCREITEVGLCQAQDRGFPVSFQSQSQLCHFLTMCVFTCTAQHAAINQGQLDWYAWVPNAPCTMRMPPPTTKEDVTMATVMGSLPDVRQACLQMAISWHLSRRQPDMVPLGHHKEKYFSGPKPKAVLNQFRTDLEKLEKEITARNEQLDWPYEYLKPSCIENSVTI
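Purified human 12hLO at 150 nM in 25 mM Hepes, 0.01% Triton X-100, pH 7.0, preincubated 15 min at room temperature with compound. Reaction started with 40 uM arachidonic acid, 30 min at room temperature. Hydroperoxide measured by Fe-xylenol orange, 573/405 nm absorbance ratio.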
IL-1B inflam inh: inhibitors of inflammasome signaling (IL-1 beta secretion); THP-1 LPS/ATP IL-1B secretion, AlphaLISA, 16 h; stronger effect = lower value; activity change, % at 57.5 µM; actives 4.7% (n = 360,000); in the data active = activity change below about -50%; inconclusive = mostly about -30% to -49%
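THP-1 cells pretreated 1 hr with compounds (up to 57.5 uM final), then stimulated with LPS (250 ng/mL final) plus ATP (1.25 mM final); secreted IL-1B measured by AlphaLISA after 16 hr, decreased signal indicating inhibition.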
* = called active by the depositor; i = inactive; ? = inconclusive; . = no result shown; [ ] = dose if it differs, or a comment. The entries come from a sample that favours hits as a whole. Unless noted, calls come from the whole dose curve; as a rule, active = well fitted curve in the direction sought with a large enough effect; inconclusive = small, poorly fitted or top-dose-only effect, or another doubt; inactive = no such curve, though single readings can be large; an effect the other way counts as inactive or inconclusive. Unless noted, % is set by controls: 0 for no effect and ±100 for the full control effect.

SMILES	HT1080-NT tox	TDP1 cell CPT	HT1080 IDH1KD tx	TDP1 cell noCPT	12-LOX inh	IL-1B inflam inh
COc1ccc2[nH]c(=O)c(CN(Cc3ccc(C)cc3)Cc3nnnn3CC3CCCO3)cc2c1 (stereo not drawn)	-5.2%	?	-13.3%	?	?	-11.3
OCC1(Cc2ccccc2C(F)(F)F)CCN(Cc2ccc3c(c2)CCO3)CC1	-5.8%	-1.7%	-3.3%	6.2%	20.8%	0.2
Cc1cc(Br)ccc1OCCCCNC(C)(C)C	13µM*	?	?	20.6µM*	?	?
CCCCCCCCOC(C)=O	.	.	.	.	5.0%[176 µM]	.
Cc1ccccc1-c1noc(-c2ccccc2C(=O)NCc2ccco2)n1	-0.5%	?	-6.9%	18.4µM*	?	?
COc1ccc2sc(-c3ccc(SC)cc3)c(C#CC(C)(C)O)c2c1	?	?	?	?	?	-9.5
O=C(CCc1ncc(-c2ccc(Cl)cc2Cl)o1)NCc1ccccc1	.	.	.	.	-12.4%	.
Cc1ccc(C(=O)N2CC(=O)Nc3ccc(F)cc3C2c2ccccc2)cc1[N+](=O)[O-] (stereo not drawn)	-14.2%	18.4µM*	-21.2%	20.6µM*	-6.7%	0.0
COc1ccc2cc(CCNC(=O)c3cccc([N+](=O)[O-])c3)c(=O)[nH]c2c1	5.8%	23.1µM*	0.4%	?	-21.3%	-0.4
CN(C)CCNC(=O)C(=O)Nc1ccc2c(c1)N(S(=O)(=O)c1cccs1)CCC2	-23.9%	16.4µM*	?	7.31µM*	?	-29.0
O=c1c2cc(Cl)ccc2ncn1CC(O)COc1ccc(Br)cc1 (stereo not drawn)	.	.	.	.	-89.3%	.
CC(C)C(=O)N1Cc2ccccc2CC2(CCCN(Cc3ccc(O)cc3)C2)C1 (stereo not drawn)	.	.	.	.	12.2%[6.33 µM]	.
CCOc1cc(N2CCOCC2)c(OCC)cc1NC(=O)COC(=O)c1ccc(OC)c([N+](=O)[O-])c1	11.2%	14.6µM*	16.6%	23.1µM*	4.5%	0.0
C=CCNC(=S)/N=c1/ccccn1C	18.5%	10.9%	5.6%	1.1%	?	7.7
COc1ccc(N(CC(=O)Nc2ccc(F)c(F)c2)S(=O)(=O)c2c(C)n[nH]c2C)cc1	-6.9%	-6.0%	-13.2%	6.1%	?	0.0
O=C1CS/C(=N/N=C/c2cccs2)N1Cc1ccc(F)cc1	-13.0%	18.4µM*	-15.2%	?	0.0%	24.5
COc1cc(NC(=O)c2cc(-c3cccc(O)c3)on2)cc(OC)c1OC	?	?	?	13µM*	6.0%	5.0
Cc1ccc(Nc2nc(NCC3CCCO3)nc3c2cnn3-c2ccccc2)cc1 (stereo not drawn)	.	.	.	.	-3.1%	.
C=CCNc1nc(C(=O)OCC(=O)c2ccc(C(C)C)cc2)cs1	.	.	.	.	-26.7%	.
COCCN1CCC(N2CCN(S(=O)(=O)c3ccc(Cl)cc3C)CC2)C1=O (stereo not drawn)	.	.	.	.	19.6%	.
Cc1ccc(C)c(-c2cc(C(=O)NCc3cccs3)c3ccccc3n2)c1	-17.5%	?	-26.1%	?	8.9%	-9.8
COc1cccc(/C=N/NC(=O)c2ccc(N3CCCC3=O)cc2)c1	?	?	?	23.1µM*	-9.7%	-28.7
CCN1C(=O)CCN(Cc2cccc(OC(F)(F)F)c2)CC12CCOCC2	.	.	.	.	4.7%	.
CC(NC(=O)C(C)(C)C)C(=O)NCC1CC1 (stereo not drawn)	.	.	.	.	6.8%	.
C=CCN(CC=C)C(=S)NC(=O)c1ccc(-c2ccccc2)cc1	1.8%	5.8µM*	-21.6%	6.51µM*	?	22.3
SMILES	HT1080-NT tox	TDP1 cell CPT	HT1080 IDH1KD tx	TDP1 cell noCPT	12-LOX inh	IL-1B inflam inh
COc1ccc(CN2CCN(Cc3cccc(OC)c3OC)CC2)cc1	.	.	.	.	0.447µM*	.
COc1ccc(CC(=O)NNC(=S)NC(=O)c2cccnc2)cc1	7.8%	5.1%	2.3%	?	?	28.2
CC(C(=O)N(C)C1(C#N)CCCCC1)n1cnc2c1c(=O)n(C)c(=O)n2C (stereo not drawn)	.	.	.	.	-0.2%	.
Cc1cccc(NC(=O)CSc2ccc(C(N)=O)cc2[N+](=O)[O-])c1C	10.2%	?	-0.4%	-8.6%	-31.3%	13.2
Cc1ccc2cc(CCNC(=O)c3cccc([N+](=O)[O-])c3)c(=O)[nH]c2c1C	18.4%	23.1µM*	17.8%	16.4µM*	31.3%	-0.4
Cc1cccc(Cn2nnc3c(=O)[nH]c(C4CCCN(C(=O)c5ccccc5Cl)C4)nc32)c1 (stereo not drawn)	.	25.9µM*	.	?	?	.
CCOc1cccc2sc(Nc3nc4ccc(NC(C)=O)cc4s3)nc12	?	18.4µM*	?	?	-17.1%	?
CC(=O)c1c(C(C)=O)c(C)n(C(c2ccccc2)c2ccccc2)c1C	-2.5%	?	-0.8%	20.6µM*	5.9%	-5.4
Cc1cccn2c(=O)c(/C=C(\C#N)c3nc4ccccc4[nH]3)c(Oc3ccc(C(C)(C)C)cc3)nc12	.	5.1%	.	-13.7%	-5.0%	.
CCOc1cc(C(=O)Nc2ccc3oc(-c4ccc(CC)cc4)nc3c2)cc(OCC)c1OCC	.	23.1µM*	.	8.2µM*	-15.9%	.
COc1ccc(S(=O)(=O)N2CCOCC2)cc1NC(=O)CN1CCC(Cc2ccccc2)CC1	-14.8%	16.4µM*	-20.1%	16.4µM*	-2.2%	i
COc1ccc(C2CC(=O)C3=C(C2)NC(C)=C(C#N)C3c2ccc(N(C)C)cc2)cc1 (stereo not drawn)	-0.7%	8.2%	-10.7%	-21.6%	-17.0%	-65.6*
N#Cc1nc(-c2cccs2)oc1N1CCN(C(=O)c2cccc(Cl)c2)CC1	.	.	.	.	54.0%	.
O=C(NCc1ccccc1)c1cnc2n1CCN(Cc1ccc3c(c1)CCO3)CC2	.	.	.	.	30.7%[176 µM]	.
COc1ccccc1-c1cc(NC(C)=O)c2ncc(-c3ccc(S(C)(=O)=O)cc3)n2c1	0.4%	?	7.4%	?	?	-2.2
Cc1ccc(CN2C(=O)COC[C@H]2C(=O)NCc2ccco2)cc1	.	.	.	.	19.2%	.
Cc1ccc(Cc2c(C3CCCCC3)nc3ccc(C)cn23)cc1	?	18.4µM*	?	18.4µM*	?	-52.4*
CCCSc1nc(N)c2c3c(sc2n1)CN(C)CC3	-5.0%	-25.8%	1.0%	23.1µM*	.	-17.3
Cc1ccc(Cn2nc(C)c3cc(C(=O)N4CCN(CC(=O)N5CCCC5)CC4)sc32)cc1	.	.	.	.	-6.0%	.
